Results: PubChem BioAssay (NCI)
This is part of a sample that, as a whole, favours compounds with a hit. Of some 79,000 tested, about 15% had one in any assay. Activity calls are given as the source filed them. Rule as the data show it: active = growth inhibition above about 70%; inactive = the rest.

Tests used:
[1] = NCI Yeast Anticancer Drug Screen. Data for the rad52 strain (AID 147);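 also: 0% = growth of vehicle-treated control cultures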; conditions: S. cerevisiae rad52 mutant growth inhibition, active compounds read high
How it was run: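 Compounds are applied to a genetically defined yeast strain lacking normal DNA damage repair, and inhibition of growth is expressed relative to cultures given vehicle only.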

[2] = NCI Yeast Anticancer Drug Screen. Data for the wt1 strain (AID 149);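 also: 0% = growth of vehicle-treated wt1 cultures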; conditions: S. cerevisiae wt1 strain (SPY 50644) growth inhibition, active compounds read high
How it was run: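 Growth inhibition read against vehicle controls after compound exposure of the wt1 yeast strain.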

[3] = NCI Yeast Anticancer Drug Screen. Data for the rad50EPP+ strain (AID 151);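 also: 0% = growth of vehicle-treated control cultures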; conditions: S. cerevisiae rad50 mutant strain, active compounds read high
How it was run: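 Compounds were applied to the rad50EPP+ yeast strain, which bears a defined DNA repair alteration, and growth inhibition was determined relative to vehicle-treated cultures.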

[4] = NCI Yeast Anticancer Drug Screen. Data for the rad50 strain (AID 155);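 also: 0% = growth of vehicle-only cultures of the same strain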; conditions: S. cerevisiae rad50 strain growth inhibition, active compounds read high
How it was run: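 Readout: growth inhibition relative to vehicle-treated cultures. Compound exposure was carried out in a genetically defined yeast strain deficient in DNA damage repair.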

[5] = NCI Yeast Anticancer Drug Screen. Data for the mec2-1 strain (AID 157); conditions: S. cerevisiae mec2-1 strain, active compounds read high
How it was run: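 Strain: mec2-1 (DNA repair/cell cycle alteration). Compound exposure, then growth measured; inhibition expressed relative to vehicle.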

[6] = NCI Yeast Anticancer Drug Screen. Data for the rad14 strain (AID 159);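 also: 0% = growth of vehicle-treated control cultures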; conditions: S. cerevisiae rad14 strain growth inhibition, active compounds read high
How it was run: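 Growth inhibition vs vehicle controls; genetically altered yeast strain (DNA damage repair defect) treated with test compounds.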

[7] = NCI Yeast Anticancer Drug Screen. Data for the sgs1 mgt1 strain (AID 161);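 also: 0% = growth of cultures given vehicle only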; conditions: S. cerevisiae sgs1 mgt1 strain, active compounds read high
How it was run: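 Genetically altered yeast, compound exposure, growth inhibition relative to vehicle.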

[8] = NCI Yeast Anticancer Drug Screen. Data for the CLN2oe strain (AID 163);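 also: 0% = growth of vehicle-only control cultures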; conditions: S. cerevisiae CLN2oe strain, active compounds read high
How it was run: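 Growth of a genetically modified yeast strain is measured after compound exposure and compared with cultures given vehicle alone.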

[9] = NCI Yeast Anticancer Drug Screen. Data for the cln2 rad14 strain (AID 165);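 also: 0% = growth equal to vehicle treated cultures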; conditions: S. cerevisiae cln2 rad14 strain, active compounds read high
How it was run: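 Compounds are applied to the cln2 rad14 yeast strain, and growth is then compared with that of vehicle-treated cultures to give inhibition.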

[10] = NCI Yeast Anticancer Drug Screen. Data for the bub3 strain (AID 167); conditions: S. cerevisiae bub3 mutant strain, active compounds read high
How it was run: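 Readout: yeast growth inhibition, expressed relative to vehicle-only wells. The test organism is a mutant strain from a panel with lesions in DNA repair or checkpoint genes.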

[11] = NCI Yeast Anticancer Drug Screen. Data for the wt2 strain (AID 169);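 also: 0% = growth of vehicle-treated yeast cultures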; conditions: S. cerevisiae wt2 strain growth inhibition, active compounds read high
How it was run: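 This strain belongs to a panel of yeast strains with defined genetic alterations in DNA damage repair or cell cycle control. Compounds are applied, and growth inhibition is measured against vehicle-treated cultures.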

[12] = NCI Yeast Anticancer Drug Screen. Data for the mlh1 strain (AID 171);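 also: 0% = growth of vehicle-treated control cultures of the same strain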; conditions: S. cerevisiae mlh1 strain growth inhibition, active compounds read high
How it was run: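 Growth of the mutant yeast strain after compound exposure, expressed as inhibition relative to vehicle-only controls.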

[13] = NCI Yeast Anticancer Drug Screen. Data for the sgs1 strain (AID 173);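 also: 0% = growth of vehicle-only control cultures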; conditions: S. cerevisiae sgs1 mutant, active compounds read high
How it was run: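 Growth of a yeast strain bearing a defined genetic alteration is measured after compound treatment. Inhibition is expressed relative to vehicle-only controls.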

[14] = NCI Yeast Anticancer Drug Screen. Data for the mlh1 rad18 strain (AID 175); conditions: S. cerevisiae mlh1 rad18 strain growth inhibition, active compounds read high
How it was run: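 Read-out is yeast growth inhibition, calculated against vehicle-only controls. The compound was applied to a strain engineered with DNA damage repair alterations.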

[15] = NCI Yeast Anticancer Drug Screen. Data for the rad18 strain (AID 177); conditions: S. cerevisiae rad18 mutant growth inhibition, active compounds read high
How it was run: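 Growth of the mutant yeast strain after compound exposure, normalised to vehicle-only cultures.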

[16] = at 5.0 µM (retest, dose inferred, filed as 0.5)
[17] = at 50.0 µM (retest, dose inferred, filed as 5.0)

Measured: growth inhibition

CCc1[nH]nc(C(N)=O)c1N=NN(C)C
active: [1]; at 33.0 µM 97% | [1]; at 100.0 µM 97% | [3]; at 100.0 µM 95% | [4]; at 33.0 µM 90% | [4]; [17] 85% | [4]; at 50.0 µM 90.1% | [4]; at 100.0 µM 97% | [5]; at 100.0 µM 94% | [13]; at 100.0 µM 88% | [14]; at 50.0 µM 70.7% | [15]; at 33.0 µM 85% | [15]; at 100.0 µM 96%
inactive: [1]; at 1.2 µM 3% | [1]; at 3.7 µM 20% | [1]; at 11.0 µM 66% | [2]; at 1.2 µM -6% | [2]; at 3.7 µM -4% | [2]; at 11.0 µM -7% | [2]; at 33.0 µM -5% | [2]; at 100.0 µM 1% | [3]; at 1.2 µM 0% | [3]; at 3.7 µM 12% | [3]; at 11.0 µM 27% | [3]; at 33.0 µM 69% | [4]; at 1.2 µM -4% | [4]; at 3.7 µM 5% | [4]; [16] -118% | [4]; at 11.0 µM 49% | [5]; at 1.2 µM 3% | [5]; at 3.7 µM -1% | [5]; [16] -46% | [5]; at 11.0 µM 7% | [5]; at 33.0 µM 25% | [5]; [17] 11% | [5]; at 50.0 µM 17.7% | [6]; at 1.2 µM -1% | [6]; at 3.7 µM -3% | [6]; at 11.0 µM 3% | [6]; at 33.0 µM 13% | [6]; at 100.0 µM 41% | [7]; [16] -57% | [7]; [17] 14% | [7]; at 50.0 µM 12.8% | [8]; at 1.2 µM -2% | [8]; at 3.7 µM -3% | [8]; at 11.0 µM 0% | [8]; at 33.0 µM 1% | [8]; at 100.0 µM 18% | [9]; [16] -53% | [9]; [17] -35% | [9]; at 50.0 µM 21.1% | [10]; at 1.2 µM -9% | [10]; at 3.7 µM -5% | [10]; [16] -66% | [10]; at 11.0 µM -3% | [10]; at 33.0 µM -6% | [10]; [17] -84% | [10]; at 50.0 µM -15.4% | [10]; at 100.0 µM 14% | [11]; at 1.2 µM -1% | [11]; at 3.7 µM 0% | [11]; at 11.0 µM -1% | [11]; at 33.0 µM 0% | [11]; at 100.0 µM 11% | [12]; at 1.2 µM 4% | [12]; at 3.7 µM -4% | [12]; at 11.0 µM -2% | [12]; at 33.0 µM 6% | [12]; at 100.0 µM 21% | [13]; at 1.2 µM 0% | [13]; at 3.7 µM -5% | [13]; at 11.0 µM 15% | [13]; at 33.0 µM 53% | [14]; [16] -126% | [14]; [17] 1% | [15]; at 1.2 µM 1% | [15]; at 3.7 µM 6% | [15]; at 11.0 µM 28%
